# Test results taken from paper PMC7862700, “An all-to-all approach to the identification of sequence-specific readers for epigenetic DNA modifications on cytosine”.
# Key:
# Assay in all cases: DAPPL (digital affinity profiling via proximity ligation, sequencing); 10 mM Tris-HCl pH 7.5, 50 mM NaCl, 1 mM DTT, 4% glycerol, room temperature, 30 min; GST-TFs on glutathione beads, 16-mer random dsDNA library, 0.1% formaldehyde crosslink after washing; high values mean tight binding
# [1] = molecular target: T1, FLI1 (Homo sapiens, UniProt Q01543 1-452); details: protein: recombinant; tags: N-terminal GST; dsDNA, one strand shown
# T1 sequence: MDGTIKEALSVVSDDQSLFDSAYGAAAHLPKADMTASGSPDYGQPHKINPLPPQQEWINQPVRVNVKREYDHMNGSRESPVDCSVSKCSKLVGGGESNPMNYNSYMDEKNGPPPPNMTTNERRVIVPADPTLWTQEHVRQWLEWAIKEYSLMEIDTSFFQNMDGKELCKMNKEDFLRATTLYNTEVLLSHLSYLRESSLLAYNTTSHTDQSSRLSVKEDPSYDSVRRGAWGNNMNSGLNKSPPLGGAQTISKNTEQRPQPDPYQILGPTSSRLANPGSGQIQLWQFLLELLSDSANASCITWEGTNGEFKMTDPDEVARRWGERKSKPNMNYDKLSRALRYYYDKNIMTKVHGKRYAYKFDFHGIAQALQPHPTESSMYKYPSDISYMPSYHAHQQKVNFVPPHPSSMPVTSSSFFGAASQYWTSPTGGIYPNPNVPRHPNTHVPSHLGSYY
# Procedure, shortened: (§1)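 Yeast served to express human transcription factors as GST fusions, which were then captured on glutathione beads and labelled with DNA barcodes. Pooled with a tag-only sample, they were incubated with 200 nmole of a 16-mer random double-stranded DNA library for 30 min at room temperature in Tris/NaCl/DTT/glycerol buffer, washed, crosslinked with 0.1% formaldehyde, ligated by proximity, amplified by PCR and sequenced. Dividing each hexamer's read frequency for a factor by its frequency for the tag-only sample gives the binding signal.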
# [2] = molecular target: T2, ELK1 (Homo sapiens, UniProt P19419 1-428); details: protein: recombinant; tags: N-terminal GST; dsDNA, one strand shown
# T2 sequence: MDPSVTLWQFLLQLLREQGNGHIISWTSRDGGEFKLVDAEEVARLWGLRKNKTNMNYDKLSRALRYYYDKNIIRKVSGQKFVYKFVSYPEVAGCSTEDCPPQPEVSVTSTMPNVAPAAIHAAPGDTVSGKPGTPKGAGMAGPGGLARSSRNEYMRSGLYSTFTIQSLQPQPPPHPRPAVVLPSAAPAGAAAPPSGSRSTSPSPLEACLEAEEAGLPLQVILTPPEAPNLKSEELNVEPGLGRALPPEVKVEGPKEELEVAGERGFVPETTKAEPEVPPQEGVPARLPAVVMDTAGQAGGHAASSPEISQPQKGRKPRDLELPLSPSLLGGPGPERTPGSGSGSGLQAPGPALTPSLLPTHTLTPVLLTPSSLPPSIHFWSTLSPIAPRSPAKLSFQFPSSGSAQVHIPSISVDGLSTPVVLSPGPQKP
# Procedure, shortened: as §1
# [3] = molecular target: T3, GABPA (Homo sapiens, UniProt Q06546 1-454); details: protein: recombinant; tags: N-terminal GST; dsDNA, one strand shown
# T3 sequence: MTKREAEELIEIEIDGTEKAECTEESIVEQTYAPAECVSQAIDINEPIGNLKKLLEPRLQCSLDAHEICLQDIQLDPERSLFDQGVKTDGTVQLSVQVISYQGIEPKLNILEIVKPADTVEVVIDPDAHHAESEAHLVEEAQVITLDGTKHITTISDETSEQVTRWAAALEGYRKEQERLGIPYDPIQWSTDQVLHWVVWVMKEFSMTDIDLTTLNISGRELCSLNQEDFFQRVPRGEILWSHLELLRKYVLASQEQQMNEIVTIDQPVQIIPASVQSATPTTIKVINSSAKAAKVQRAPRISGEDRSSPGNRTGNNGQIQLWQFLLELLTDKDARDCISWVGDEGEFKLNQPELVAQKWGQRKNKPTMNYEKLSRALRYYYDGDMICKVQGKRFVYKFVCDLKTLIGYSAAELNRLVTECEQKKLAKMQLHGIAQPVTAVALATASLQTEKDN
# Procedure, shortened: as §1
# [4] = molecular target: T4, ERG (Homo sapiens, UniProt P11308 1-479); details: protein: recombinant; tags: N-terminal GST; dsDNA, one strand shown
# T4 sequence: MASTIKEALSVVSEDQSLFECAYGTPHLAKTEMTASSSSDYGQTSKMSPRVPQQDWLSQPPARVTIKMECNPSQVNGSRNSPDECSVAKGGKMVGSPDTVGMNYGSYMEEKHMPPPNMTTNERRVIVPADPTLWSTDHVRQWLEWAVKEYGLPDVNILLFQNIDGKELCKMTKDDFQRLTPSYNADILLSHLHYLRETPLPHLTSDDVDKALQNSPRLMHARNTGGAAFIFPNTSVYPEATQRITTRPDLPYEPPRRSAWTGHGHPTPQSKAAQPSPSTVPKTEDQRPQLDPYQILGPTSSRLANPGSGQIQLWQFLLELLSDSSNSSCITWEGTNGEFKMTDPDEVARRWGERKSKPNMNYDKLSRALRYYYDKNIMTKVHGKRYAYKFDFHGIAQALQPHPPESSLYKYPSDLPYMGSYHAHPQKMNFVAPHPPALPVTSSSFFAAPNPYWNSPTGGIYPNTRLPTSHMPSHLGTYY
# Procedure, shortened: as §1
# [5] = molecular target: ELF1 (Homo sapiens, UniProt P32519 1-619); details: protein: recombinant; tags: N-terminal GST; dsDNA, one strand shown
# Chain of ELF1 (P32519 whole entry): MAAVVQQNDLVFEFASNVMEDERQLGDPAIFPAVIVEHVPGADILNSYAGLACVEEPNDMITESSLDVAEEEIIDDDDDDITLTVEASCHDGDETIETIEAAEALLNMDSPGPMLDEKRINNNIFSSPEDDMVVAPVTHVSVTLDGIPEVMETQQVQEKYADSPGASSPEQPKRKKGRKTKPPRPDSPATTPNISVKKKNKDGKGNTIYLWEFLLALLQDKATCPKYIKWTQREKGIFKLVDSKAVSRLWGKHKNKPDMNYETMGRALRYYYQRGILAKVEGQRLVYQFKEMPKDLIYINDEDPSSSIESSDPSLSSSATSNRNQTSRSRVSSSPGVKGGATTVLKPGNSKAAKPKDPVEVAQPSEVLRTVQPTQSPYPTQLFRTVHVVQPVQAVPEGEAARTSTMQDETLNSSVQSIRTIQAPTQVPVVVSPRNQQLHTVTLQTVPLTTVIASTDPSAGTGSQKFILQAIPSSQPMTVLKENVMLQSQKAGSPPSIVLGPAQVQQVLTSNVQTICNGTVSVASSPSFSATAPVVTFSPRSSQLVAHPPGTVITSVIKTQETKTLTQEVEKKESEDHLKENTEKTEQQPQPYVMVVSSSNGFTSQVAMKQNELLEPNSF
# Procedure, shortened: as §1
# [6] = molecular target: T5, EHF (Homo sapiens, UniProt Q9NZC4 1-300); details: protein: recombinant; tags: N-terminal GST; dsDNA, one strand shown
# T5 sequence: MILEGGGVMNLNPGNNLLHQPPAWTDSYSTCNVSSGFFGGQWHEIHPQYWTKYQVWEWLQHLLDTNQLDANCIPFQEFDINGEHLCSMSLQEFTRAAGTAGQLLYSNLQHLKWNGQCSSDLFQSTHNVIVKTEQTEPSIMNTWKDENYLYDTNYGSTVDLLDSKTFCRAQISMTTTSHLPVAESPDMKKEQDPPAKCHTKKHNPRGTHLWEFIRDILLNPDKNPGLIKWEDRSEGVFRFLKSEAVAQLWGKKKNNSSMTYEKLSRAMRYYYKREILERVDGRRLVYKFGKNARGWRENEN
# Procedure, shortened: as §1
# [7] = molecular target: SPI1 (Homo sapiens, UniProt P17947 1-270); details: protein: recombinant; tags: N-terminal GST; dsDNA, one strand shown
# Procedure, shortened: as §1
# [8] = molecular target: SPIB (Homo sapiens, UniProt Q01892 1-262); details: protein: recombinant; tags: N-terminal GST; dsDNA, one strand shown
# Chain of SPIB (Q01892 whole entry): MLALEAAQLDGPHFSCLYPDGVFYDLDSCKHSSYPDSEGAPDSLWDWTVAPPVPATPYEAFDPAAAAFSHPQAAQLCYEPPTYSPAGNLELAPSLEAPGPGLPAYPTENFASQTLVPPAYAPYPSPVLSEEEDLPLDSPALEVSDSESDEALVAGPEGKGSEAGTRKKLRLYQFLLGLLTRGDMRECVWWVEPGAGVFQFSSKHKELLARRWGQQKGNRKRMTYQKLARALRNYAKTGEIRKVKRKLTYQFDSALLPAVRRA
# Procedure, shortened: as §1
# [9] = molecular target: T6, ELK3 (Homo sapiens, UniProt P41970 1-407); details: protein: recombinant; tags: N-terminal GST; dsDNA, one strand shown
# T6 sequence: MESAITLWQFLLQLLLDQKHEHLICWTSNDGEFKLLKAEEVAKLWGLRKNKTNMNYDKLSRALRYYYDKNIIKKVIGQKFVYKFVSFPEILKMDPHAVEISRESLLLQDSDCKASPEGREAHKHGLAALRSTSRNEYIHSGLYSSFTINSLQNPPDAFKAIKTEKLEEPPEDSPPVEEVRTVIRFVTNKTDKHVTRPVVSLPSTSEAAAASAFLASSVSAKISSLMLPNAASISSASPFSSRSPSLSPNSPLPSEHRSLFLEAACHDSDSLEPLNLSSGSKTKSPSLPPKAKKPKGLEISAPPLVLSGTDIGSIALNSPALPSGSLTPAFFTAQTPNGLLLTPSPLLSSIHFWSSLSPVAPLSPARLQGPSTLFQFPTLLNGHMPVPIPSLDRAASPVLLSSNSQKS
# Procedure, shortened: as §1
# [10] = molecular target: T7, FEV (Homo sapiens, UniProt Q99581 1-238); details: protein: recombinant; tags: N-terminal GST; dsDNA, one strand shown
# T7 sequence: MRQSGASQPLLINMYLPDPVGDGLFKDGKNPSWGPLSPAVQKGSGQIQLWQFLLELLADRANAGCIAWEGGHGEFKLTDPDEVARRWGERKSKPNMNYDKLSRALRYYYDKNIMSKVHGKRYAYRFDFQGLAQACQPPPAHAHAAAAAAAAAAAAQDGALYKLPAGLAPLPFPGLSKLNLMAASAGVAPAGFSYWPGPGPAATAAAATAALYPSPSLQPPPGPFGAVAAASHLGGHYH
# Procedure, shortened: as §1
# [11] = molecular target: ETV5 (Homo sapiens, UniProt P41161 1-510); details: protein: recombinant; tags: N-terminal GST; dsDNA, one strand shown
# Chain of ETV5 (P41161 whole entry): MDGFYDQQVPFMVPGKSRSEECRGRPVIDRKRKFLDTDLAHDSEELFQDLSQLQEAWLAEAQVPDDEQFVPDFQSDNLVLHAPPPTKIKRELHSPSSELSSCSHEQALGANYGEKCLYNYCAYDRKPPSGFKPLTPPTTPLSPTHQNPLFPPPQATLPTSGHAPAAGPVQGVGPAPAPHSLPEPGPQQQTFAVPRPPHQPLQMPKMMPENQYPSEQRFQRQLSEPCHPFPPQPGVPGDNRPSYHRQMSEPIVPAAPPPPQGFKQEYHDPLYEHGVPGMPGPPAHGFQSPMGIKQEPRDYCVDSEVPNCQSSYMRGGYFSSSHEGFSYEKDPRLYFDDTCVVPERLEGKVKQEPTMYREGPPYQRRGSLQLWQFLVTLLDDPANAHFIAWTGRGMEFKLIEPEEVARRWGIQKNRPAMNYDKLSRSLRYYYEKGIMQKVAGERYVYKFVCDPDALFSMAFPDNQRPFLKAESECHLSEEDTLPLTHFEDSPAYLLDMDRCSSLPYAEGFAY
# Procedure, shortened: as §1
# [12] = molecular target: HSF1 (Homo sapiens, UniProt Q00613 1-529); details: protein: recombinant; tags: N-terminal GST; chain copies: 3; dsDNA, one strand shown
# Chain of HSF1 (Q00613 whole entry): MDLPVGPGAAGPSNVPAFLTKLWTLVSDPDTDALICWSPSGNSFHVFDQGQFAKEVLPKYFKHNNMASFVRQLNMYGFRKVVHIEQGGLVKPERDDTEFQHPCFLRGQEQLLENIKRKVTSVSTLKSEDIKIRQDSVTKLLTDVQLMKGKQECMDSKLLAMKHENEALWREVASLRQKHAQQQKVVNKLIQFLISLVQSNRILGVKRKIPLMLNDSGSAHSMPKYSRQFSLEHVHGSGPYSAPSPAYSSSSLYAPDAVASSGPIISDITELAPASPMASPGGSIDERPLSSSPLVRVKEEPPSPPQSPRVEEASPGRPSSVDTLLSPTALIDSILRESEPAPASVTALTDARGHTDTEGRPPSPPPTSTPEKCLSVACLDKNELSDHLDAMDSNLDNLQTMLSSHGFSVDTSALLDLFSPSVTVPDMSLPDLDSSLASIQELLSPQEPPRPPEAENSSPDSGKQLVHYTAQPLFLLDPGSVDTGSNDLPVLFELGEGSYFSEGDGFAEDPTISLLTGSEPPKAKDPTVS
# Procedure, shortened: as §1
# [13] = molecular target: T8, SPIC (Homo sapiens, UniProt Q8N5J4 1-248); details: protein: recombinant; tags: N-terminal GST; dsDNA, one strand shown
# T8 sequence: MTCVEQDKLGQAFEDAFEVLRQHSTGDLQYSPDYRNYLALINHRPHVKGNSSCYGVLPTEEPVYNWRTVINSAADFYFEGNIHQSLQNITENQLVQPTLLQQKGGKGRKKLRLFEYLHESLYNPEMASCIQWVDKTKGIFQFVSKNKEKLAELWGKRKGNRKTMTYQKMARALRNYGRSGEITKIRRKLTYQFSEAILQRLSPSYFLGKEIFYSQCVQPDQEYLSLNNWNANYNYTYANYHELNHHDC
# Procedure, shortened: as §1
# [14] = molecular target: ELF4 (Homo sapiens, UniProt Q99607 1-663); details: protein: recombinant; tags: N-terminal GST; dsDNA, one strand shown
# Chain of ELF4 (Q99607 whole entry): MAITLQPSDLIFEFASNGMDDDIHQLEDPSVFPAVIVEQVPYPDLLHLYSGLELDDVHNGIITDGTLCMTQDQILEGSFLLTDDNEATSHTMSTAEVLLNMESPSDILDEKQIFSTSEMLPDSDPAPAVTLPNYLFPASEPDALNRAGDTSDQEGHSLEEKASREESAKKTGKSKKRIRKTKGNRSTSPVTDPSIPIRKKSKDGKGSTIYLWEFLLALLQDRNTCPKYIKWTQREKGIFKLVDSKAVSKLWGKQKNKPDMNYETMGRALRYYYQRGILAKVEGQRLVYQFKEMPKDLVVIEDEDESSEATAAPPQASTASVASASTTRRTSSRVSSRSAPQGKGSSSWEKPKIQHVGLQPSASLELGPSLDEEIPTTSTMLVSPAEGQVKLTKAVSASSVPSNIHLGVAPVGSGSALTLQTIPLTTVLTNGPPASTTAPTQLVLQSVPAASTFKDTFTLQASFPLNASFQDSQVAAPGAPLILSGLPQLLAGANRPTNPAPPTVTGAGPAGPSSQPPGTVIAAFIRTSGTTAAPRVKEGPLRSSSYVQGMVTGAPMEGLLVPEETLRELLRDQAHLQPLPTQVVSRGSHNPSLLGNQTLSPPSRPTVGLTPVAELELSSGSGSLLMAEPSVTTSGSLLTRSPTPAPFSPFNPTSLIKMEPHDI
# Procedure, shortened: as §1
# [15] = molecular target: T9, ELK4 (Homo sapiens, UniProt P28324-2 1-405); details: protein: recombinant; tags: N-terminal GST; dsDNA, one strand shown
# T9 sequence: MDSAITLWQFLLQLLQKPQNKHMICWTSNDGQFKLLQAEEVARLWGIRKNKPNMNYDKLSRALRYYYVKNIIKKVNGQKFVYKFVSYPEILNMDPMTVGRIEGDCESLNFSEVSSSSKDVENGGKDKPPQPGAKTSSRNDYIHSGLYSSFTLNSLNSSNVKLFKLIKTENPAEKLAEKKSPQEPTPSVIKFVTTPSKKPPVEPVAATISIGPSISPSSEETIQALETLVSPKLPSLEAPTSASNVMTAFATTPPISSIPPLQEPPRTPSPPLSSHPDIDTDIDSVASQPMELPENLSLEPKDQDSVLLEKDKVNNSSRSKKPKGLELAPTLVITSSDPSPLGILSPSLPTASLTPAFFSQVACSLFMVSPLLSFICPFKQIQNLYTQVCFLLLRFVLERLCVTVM
# Procedure, shortened: as §1
# [16] = molecular target: T10, ETV2 (Homo sapiens, UniProt O00321 1-342); details: protein: recombinant; tags: N-terminal GST; dsDNA, one strand shown
# T10 sequence: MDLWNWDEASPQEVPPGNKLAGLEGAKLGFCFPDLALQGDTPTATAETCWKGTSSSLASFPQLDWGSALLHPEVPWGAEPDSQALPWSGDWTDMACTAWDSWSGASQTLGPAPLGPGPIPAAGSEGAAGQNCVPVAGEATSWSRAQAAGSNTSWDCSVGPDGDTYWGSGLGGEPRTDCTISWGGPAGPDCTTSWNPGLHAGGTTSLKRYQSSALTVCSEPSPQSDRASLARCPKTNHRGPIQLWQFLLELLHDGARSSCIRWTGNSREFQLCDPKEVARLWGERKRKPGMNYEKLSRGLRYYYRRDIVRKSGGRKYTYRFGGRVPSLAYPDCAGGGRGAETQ
# Procedure, shortened: as §1
# [17] = molecular target: T11, ELF3 (Homo sapiens, UniProt P78545 1-371); details: protein: recombinant; tags: N-terminal GST; dsDNA, one strand shown
# T11 sequence: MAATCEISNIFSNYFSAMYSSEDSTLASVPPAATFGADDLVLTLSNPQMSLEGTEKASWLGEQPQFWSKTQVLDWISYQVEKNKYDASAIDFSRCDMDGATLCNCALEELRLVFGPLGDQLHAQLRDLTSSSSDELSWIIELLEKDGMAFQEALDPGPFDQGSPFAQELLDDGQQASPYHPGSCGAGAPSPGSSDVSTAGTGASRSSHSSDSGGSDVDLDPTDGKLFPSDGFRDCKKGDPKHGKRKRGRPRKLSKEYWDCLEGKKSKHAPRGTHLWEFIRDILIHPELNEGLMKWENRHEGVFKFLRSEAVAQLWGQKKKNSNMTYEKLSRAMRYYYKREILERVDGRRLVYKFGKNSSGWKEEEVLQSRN
# Procedure, shortened: as §1
# [18] = molecular target: CRX (Homo sapiens, UniProt O43186 1-299); details: protein: recombinant; tags: N-terminal GST; dsDNA, one strand shown
# Chain of CRX (O43186 whole entry): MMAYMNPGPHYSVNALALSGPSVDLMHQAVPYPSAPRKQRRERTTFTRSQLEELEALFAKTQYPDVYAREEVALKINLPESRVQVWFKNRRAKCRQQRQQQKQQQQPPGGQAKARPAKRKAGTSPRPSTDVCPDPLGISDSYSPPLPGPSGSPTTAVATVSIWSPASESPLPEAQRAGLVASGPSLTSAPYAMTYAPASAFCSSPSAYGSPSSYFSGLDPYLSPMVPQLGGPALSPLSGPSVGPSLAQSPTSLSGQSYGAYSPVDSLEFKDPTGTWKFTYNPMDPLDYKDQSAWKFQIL
# Procedure, shortened: as §1
# [19] = molecular target: ETV1 (Homo sapiens, UniProt P50549 1-477); details: protein: recombinant; tags: N-terminal GST; dsDNA, one strand shown
# Chain of ETV1 (P50549 whole entry): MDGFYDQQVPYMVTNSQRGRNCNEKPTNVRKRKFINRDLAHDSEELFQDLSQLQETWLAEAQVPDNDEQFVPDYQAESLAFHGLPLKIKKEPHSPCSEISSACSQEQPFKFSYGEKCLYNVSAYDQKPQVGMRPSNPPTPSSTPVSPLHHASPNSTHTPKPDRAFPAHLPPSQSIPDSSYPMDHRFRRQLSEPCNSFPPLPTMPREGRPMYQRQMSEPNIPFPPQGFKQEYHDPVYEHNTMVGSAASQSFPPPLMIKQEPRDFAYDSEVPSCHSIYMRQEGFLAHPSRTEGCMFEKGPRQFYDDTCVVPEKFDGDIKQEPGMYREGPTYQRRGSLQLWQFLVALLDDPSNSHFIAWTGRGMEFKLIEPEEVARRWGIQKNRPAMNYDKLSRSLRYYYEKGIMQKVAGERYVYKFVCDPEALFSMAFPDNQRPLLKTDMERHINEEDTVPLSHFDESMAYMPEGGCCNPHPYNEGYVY
# Procedure, shortened: as §1
sequence,measurement,setting,value
CTCTTA,binding signal,[1],"1.35 fold enrichment (6-mer frequency, TF over GST control)"
same,binding signal,[2],"1.4 fold enrichment (6-mer frequency, TF over GST control)"
same,binding signal,[3],"1.45 fold enrichment (6-mer frequency, TF over GST control)"
same,binding signal,[4],"1.27 fold enrichment (6-mer frequency, TF over GST control)"
same,binding signal,[5],"1.51 fold enrichment (6-mer frequency, TF over GST control)"
same,binding signal,[6],"1.23 fold enrichment (6-mer frequency, TF over GST control)"
same,binding signal,[7],"1.4 fold enrichment (6-mer frequency, TF over GST control)"
same,binding signal,[8],"1.32 fold enrichment (6-mer frequency, TF over GST control)"
same,binding signal,[9],"1.36 fold enrichment (6-mer frequency, TF over GST control)"
same,binding signal,[10],"1.34 fold enrichment (6-mer frequency, TF over GST control)"
same,binding signal,[11],"1.41 fold enrichment (6-mer frequency, TF over GST control)"
same,binding signal,[12],"1.52 fold enrichment (6-mer frequency, TF over GST control)"
same,binding signal,[13],"1.4 fold enrichment (6-mer frequency, TF over GST control)"
same,binding signal,[14],"1.32 fold enrichment (6-mer frequency, TF over GST control)"
same,binding signal,[15],"1.34 fold enrichment (6-mer frequency, TF over GST control)"
same,binding signal,[16],"1.49 fold enrichment (6-mer frequency, TF over GST control)"
same,binding signal,[17],"1.27 fold enrichment (6-mer frequency, TF over GST control)"
same,binding signal,[18],"2.2 fold enrichment (6-mer frequency, TF over GST control)"
same,binding signal,[19],"1.38 fold enrichment (6-mer frequency, TF over GST control)"
